Test results from PubChem BioAssay AID1508600 (Functional Genomics Laboratory (NCATS/FGL), 2020).
Hit rate of the full screen: of about 53,000 sequences, about 3,700 (7%) were called active.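 Rule for the calls: active = gene knockdowns whose robust z-score for IL-1 alpha signal is at least 2 or at most -2, so actives lie on both sides; inactive = the rest.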 The full list was thinned out, with actives kept by preference.

assay: Components of the Cytosolic LPS Sensing Pathway: Gene Identification via Genome-wide siRNA Screen; details: RAW264.7 macrophages, IL-1a HTRF, actives lie on both sides, screened at 100 nM (by protocol), cells primed 5 h with Pam3CSK4 first
Text: Non-canonical inflammasome activation by cytosolic LPS is a critical component of the host response to Gram-negative bacterial infection, however we lack a comprehensive understanding of the cellular processes that control this pathway. Here we describe a genome-wide siRNA screen to identify genes regulating the mouse macrophage IL-1 alpha response to cytosolic LPS.
RAW264.7 cells were maintained in complete DMEM media, comprising DMEM with 4.5 g/L glucose, 10% FBS (Gemini Bio-Products, West Sacramento, CA), 2 mM Glutamine (Lonza) and 20 mM HEPES (Lonza), hereafter complete DMEM.
The RNAi screen was conducted in 384-well format using the Ambion Silencer Mouse Genome siRNA Library (#4391425), which consists of three unique, nonoverlapping, nonpooled siRNAs for each of 17,000 gene targets. siRNA reagents ([…]) were stamped into 384-well white flat-bottom microplates (Corning, 3570) using a Velocity11 VPrep liquid handling system (Agilent) integrated into a BioCel robotic platform (Agilent) in columns 1-22, leaving columns 23-24 empty for negative (Ambion, Negative control #1) and positive (mouse Casp4) controls, respectively. The median value of each plate's negative control column was used to normalize sample wells, and the positive control was used to assess transfection efficiency and assay performance.
Lipofectamine RNAiMAX Transfection Reagent ([…]; Invitrogen) was added in […] serum-free, antibiotic-free media to plate wells using a Thermo Scientific Matrix WellMate and Microplate Stacker. Plates were incubated for 45 min at room temperature to allow for the sufficient formation of siRNA-lipid complexes. Cells were seeded at a density of 1x10^4 cells per well in 20 microL media containing 20% (vol/vol) FBS without antibiotics. The final concentration of siRNA in each well was 100 nM. Cells were cultured for 48h at 37 degrees C in 5% CO2 before addition of […] of TLR ligand Pam3CSK4 for 5 hours. The medium was then removed, replaced with […] growth media and cell were transfected with […] of LipidA and TransIT-TKO (Mirus) for 24 hour. At the end of the LipidA treatment, […] of supernatant was transferred to a 384 Greiner Bio-one non-binding low volume plate and […] of IL-1a HTRF reagent (Cisbio, 62MIL1APEH) was added and incubated at room temperature overnight. The plates were read on an EnVision plate reader (PerkinElmer). Cell viability was measured by adding 20ul Cell Titer Glo to the original plate and running a luminescence read on the EnVision. The quantified IL-1a signal for each siRNA gene-targeted well was divided by the median of the negative control wells and multiplied by 100 to achieve a negative control normalized value for each well/siRNA. This normalized value was then used to generate a robust z-score by first taking the log of each value and then by subtracting the median and dividing by the […].

z-score, active:
GGAUUUGAUUCCGCCAACGTT against Pon2 -2.03
GGAAUGUGAAGAAGAAAUUTT against Dnttip2 2.03
GCACAACAAGCGAUGUCAUTT against Myo9b -2.13
UGGGAAGGUGCUCACUGAGTT against Dnph1 -2.53
GCUACACCCGCAUGACAAATT against Trit1 2.43
GGCUGAAGUUACUUUGGAUTT against Nup98 -2.03
GGAGUGGCCAUUAAAUUUATT against Slc17a8 2.75
GGUUCAGAAUUUAACCUUATT against Phc3 3
GCCACGAUAAUUCAGGAGUTT against Aurkc 2.27
AUUCAUUGGGAAAAAUUAUTT against Olfr127 -2.38
GCGUGAGUCCCUAUAUGAATT against Tmem177 2.98
GGACGGAGCUGUAAUUGCATT against Arhgef12 2.16
GCUUGUGCUGAAUUACACCTT against Vps35 2.11
GCCGACAGAUUGAAAUUCGTT against Supv3l1 2.79

z-score, inactive:
GGAAGAUAUUGGUAAAAACTT against Uba1y 0.584
CGGACACAUUGACUGAAUATT against Adgrl1 -1.45
CCAUCCAUAUGAACUAUGATT against Slc30a4 -1.5
GCUGGACAUCGACUUUGGATT against Prnd -1.54
GGGAAUGAAAUGUUCUUCGTT against Ttl -0.121
GCUCCUAAUGAAAUGGUUUTT against Kif2a 1.41
CCUAUCGAGUGAAAGUAAATT against Abcg2 -0.304
GGGAAAUUUACAGAAAGUGTT against Igtp 0.956
GGACUUGAAACUUCUGGAUTT against Nudt16 0.453
GGUGGAACAACUGUUUCAATT against Dyrk3 0.541
GGAUAAGGAGAUGAAUUCCTT against Aard 1.01
CCCAGAAGGACGGCACUAGTT against H2-DMb2 0.265
GGCAAUGUCAGAGCUAAUCTT against Mettl25 0.596
GCUAAACUCCACCAAGACATT against Grid2ip 0.338
GGCAAAUUCGAAAUAGACATT against Evx2 0.227
GCCAACAAAGUGAUCGAAGTT against Fkbp10 0.175
CGAAACUGGUCUUUAUACUTT against Tigd4 -1.27
GGACAACCAGCUCAUUGUGTT against Cd82 -1.09
GGAUACGAGACAAUGAGAATT against Kctd2 -0.404
GGUGAAAUCCUGAUGUUUUTT against Vps33b 0.301
GGAAUCGAGAUAUAAAAGGTT against Olfr352 -1.29
GCUACUAAGCACCUAGAGATT against Fxr2 -0.932
CGGAGUGAAACUACUCAUUTT against Ckb -0.773
GCAGUUUGUGGAUAUGUCATT against Treh 0.604
GCUAGACCCAUAAUAAAACTT against Synpo2l -0.851
CCGAGUCCAGAACACUCUUTT against Aff2 -0.616
GGCAUUCAUGACAAUGGCUTT against Rab1b -1.89
GGUAUUGGGUUCCAUUAUATT against Mcmdc2 -0.197
CCAUGGCUUACGAGAGACATT against Mavs -0.884
CCUUUAAAAGUACCAACCCTT against B9d1 0.679
GGUGAUUUGCUCAAUCCAATT against Phox2a 0.611
GGAGCUUGAUUCGAAGCCUTT against Bik -0.364
GGGCAUGUGAAGAUGUGCGTT against Map2k3 -0.272
GGUGGUUACCAUCUUACUUTT against Trhr 0.532
GCUCAUCGGAGAGUUCUAUTT against Ube2h 0.594
GCCUGUGUGCUGUUGUGUUTT against Krtap5-1 1.33
GGUAAAUGGUUUAACUACGTT against Tmem117 -0.68
GGAUAAACCCUACGUUCUATT against Slc44a4 0.658
GGAUAUUAACUAUGGGUUUTT against Tlr2 0.605
CGUUUCAACAAGCUCGUGUTT against Rbmxl2 1.02
GCCAUCCUUGUGCUAAGAGTT against Ifna4 -0.604
CGGCUCUUCAAUAGAGCCUTT against Olfr123 -0.265
GGCCUAAACCCUUUCAUCUTT against V1rb6 -0.0202
GCUAUCAUGAAGCUAAAUGTT against Igf2bp1 0.267
GGGAAGUCCAAAUAACGGATT against Zfp184 0.136
GUGCCUCUCAUCACUAUCUTT against Olfr571 0.501
GGGUGAUAAAUGUUUGAAUTT against Vmn1r45 0.338
GGCUCUUGCUUUAGUAUUCTT against Ly9 0.99
GGCUUAGCUUUUGUGAUUCTT against Olfr143 -1.24
GGAUUUGUACACACUUCAATT against Tcim 1.48
GCCAUUAUGACAGAACGCATT against Adra1d -0.606
GGGCUUAUUCUCAGUUCUGTT against Slc17a1 -0.395
GGUGAAGAUAAGUAUCUGCTT against Mug2 -0.0586
GCACCAAACCAAUAUUAGUTT against Epb41l3 1.13
GGCCUUCACUGGUUAAAAUTT against Ankrd6 0.0966
